PubChem BioAssay AID1159580 (chemical genetic matrix, 2015)
“And” between values parts separate entries of the source, which are not always exact repeats. Identical values can stand only once. About 2,000 (36%) of roughly 5,500 compounds were called active. Another 18% or so got no clear call; they are omitted. Rule as the data show it: active = normalized growth mostly below about 0.91 (no sharp cut-off); inconclusive = no clear call, values can overlap the other calls; inactive = mostly above about 0.92. The list shows a part of the results.

Assay: chemical genetic growth profiling, strain panel (AID 1159580);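 also: tested at 20 µM; growth read once vehicle control cultures reached saturation at 30 °C; 1 = growth at the plate median or of vehicle wells; lower values mean less growth of the strain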
Settings: S. cerevisiae deletion strains, growth OD

Measured: normalized growth

C[C@]12CCC3c4ccc(O)cc4CCC3C1CCC2=O (stereo partly drawn)
inactive: locus YAL013W, strain DEP1, stronger effect = lower value 0.968 | locus YAL021C, strain ccr4, stronger effect = lower value 1 | locus YAL026C, strain drs2, stronger effect = lower value 0.993 | locus YAL030W, strain snc1, stronger effect = lower value 1.01 | locus YBL061C, strain skt5, stronger effect = lower value 0.999 | locus YBR009C, strain hhf1, stronger effect = lower value 0.953 | locus YBR021W, strain FUR4, stronger effect = lower value 0.875 | locus YBR023C, strain chs3, stronger effect = lower value 1.01 | locus YBR171W, strain sec66, stronger effect = lower value 0.992 | locus YBR229C, strain ROT2, stronger effect = lower value 0.96 | locus YBR231C, strain swc5, stronger effect = lower value 0.975 | locus YBR279W, strain paf1, stronger effect = lower value 0.988 | locus YCL011C, strain gbp2, stronger effect = lower value 1.01 | locus YCL016C, strain dcc1, stronger effect = lower value 1.01 | locus YCL029C, strain bik1, stronger effect = lower value 0.952 | locus YCL061C, strain MRC1, stronger effect = lower value 1.01 | locus YCL069W, strain vba3, stronger effect = lower value 1 | locus YCR088W, strain abp1, stronger effect = lower value 1.01 | locus YDL005C, strain med2, stronger effect = lower value 1.02 | locus YDL035C, strain GPR1, stronger effect = lower value 0.87 | locus YDL040C, strain nat1, stronger effect = lower value 1.01 | locus YDL101C, strain DUN1, stronger effect = lower value 0.987 | locus YDL134C, strain PPH21, stronger effect = lower value 0.901 | locus YDL185W, strain tfp1, stronger effect = lower value 0.96 | locus YDL192W, strain arf1, stronger effect = lower value 0.98 | locus YDR001C, strain nth1, stronger effect = lower value 1.02 | locus YDR069C, strain doa4, stronger effect = lower value 0.993 | locus YDR101C, strain arx1, stronger effect = lower value 0.923 | locus YDR159W, strain sac3, stronger effect = lower value 0.959 | locus YDR297W, strain sur2, stronger effect = lower value 1.01 | locus YDR318W, strain mcm21, stronger effect = lower value 0.967 | locus YDR334W, strain swr1, stronger effect = lower value 1.02 | locus YDR335W, strain msn5, stronger effect = lower value 0.998 | locus YDR388W, stronger effect = lower value 0.987 | locus YDR502C, strain sam2, stronger effect = lower value 0.939 | locus YEL003W, strain gim4, stronger effect = lower value 0.942 | locus YEL037C, strain rad23, stronger effect = lower value 1.01 | locus YEL061C, strain CIN8 (second series), stronger effect = lower value 1 | locus YEL061C, strain CIN8, stronger effect = lower value 0.997 | locus YER015W, strain faa2, stronger effect = lower value 1.01 | locus YER016W, strain bim1, stronger effect = lower value 0.978 | locus YER110C, stronger effect = lower value 0.985 | locus YER111C, strain swi4, stronger effect = lower value 1.02 | locus YER155C, strain BEM2 (second series), stronger effect = lower value 0.905 | locus YER155C, strain BEM2, stronger effect = lower value 1 | locus YER167W, strain BCK2, stronger effect = lower value 1.03 | locus YFR010W, strain ubp6, stronger effect = lower value 1 | locus YGL078C, strain dbp3, stronger effect = lower value 0.969 | locus YGL086W, strain mad1, stronger effect = lower value 0.959 | locus YGL167C, strain pmr1, stronger effect = lower value 1.03 | locus YGL173C, strain kem1, stronger effect = lower value 0.963 | locus YGL227W, strain vid30, stronger effect = lower value 1.03 | locus YGL240W, strain doc1, stronger effect = lower value 0.944 | locus YGL248W, strain PDE1, stronger effect = lower value 0.962 | locus YGL253W, strain hxk2, stronger effect = lower value 0.951 | locus YGR135W, strain pre9, stronger effect = lower value 1.02 | locus YGR252W, strain gcn5, stronger effect = lower value 0.874 | locus YHR013C, strain ard1, stronger effect = lower value 1.01 | locus YHR027C, strain rpn1, stronger effect = lower value 1 | locus YHR030C, strain SLT2, stronger effect = lower value 1.01 and 0.986 | locus YHR079C, strain IRE1 (second series), stronger effect = lower value 0.992 | locus YHR079C, strain IRE1, stronger effect = lower value 0.989 | locus YHR094C, strain hxt1, stronger effect = lower value 0.999 | locus YHR129C, strain ARP1, stronger effect = lower value 1.01 | locus YHR142W, strain chs7, stronger effect = lower value 0.949 | locus YHR200W, strain rpn10, stronger effect = lower value 0.984 | locus YIL066C, strain RNR3, stronger effect = lower value 0.982 | locus YIL073C, strain SPO22, stronger effect = lower value 0.94 | locus YIL125W, strain kgd1, stronger effect = lower value 0.986 | locus YIR030C, strain dcg1, stronger effect = lower value 1.02 | locus YJL092W, strain hpr5, stronger effect = lower value 1.02 | locus YJL095W, strain BCK1 (second series), stronger effect = lower value 1.01 | locus YJL095W, strain BCK1, stronger effect = lower value 0.919 and 0.992 | locus YJL115W, strain asf1, stronger effect = lower value 1.02 | locus YJL129C, strain trk1, stronger effect = lower value 1.03 | locus YJL134W, strain LCB3, stronger effect = lower value 0.992 | locus YJL154C, strain vps35, stronger effect = lower value 1.02 | locus YJL164C, strain tpk1, stronger effect = lower value 0.957 | locus YJL166W, strain qcr8, stronger effect = lower value 0.987 | locus YJL168C, strain set2, stronger effect = lower value 1 | locus YJL187C, strain SWE1 (second series), stronger effect = lower value 0.969 | locus YJL187C, strain SWE1, stronger effect = lower value 1.01 | locus YJR043C, strain POL32, stronger effect = lower value 0.937
active: locus YDL074C, strain BRE1, stronger effect = lower value 0.766 | locus YDR137W, strain rgp1, stronger effect = lower value 0.682 | locus YDR162C, strain NBP2, stronger effect = lower value 0.761 | locus YDR195W, strain ref2 1.26 [resistant] | locus YDR392W, strain spt3, stronger effect = lower value 0.625
